The record followed here is the supplement of paper PMC11732987, “Enantioselective OTUD7B fragment discovery through chemoproteomics screening and high-throughput optimisation” (Communications Chemistry, 2025).

What all share (experiment): log2 ratio of Biotin-Ahx-Ub-VS probe labelling (fragment/DMSO); higher = less target engagement (more negative = stronger competition), active = hit call of the paper (q ≤ 0.05, log2 ratio ≤ -1)
Details in all cases: compound concentration: 200 uM; treatment time: 3 h

One assay concerns the target T1, OTUD6B (UniProt Q8N6M0).
T1 sequence (whole entry): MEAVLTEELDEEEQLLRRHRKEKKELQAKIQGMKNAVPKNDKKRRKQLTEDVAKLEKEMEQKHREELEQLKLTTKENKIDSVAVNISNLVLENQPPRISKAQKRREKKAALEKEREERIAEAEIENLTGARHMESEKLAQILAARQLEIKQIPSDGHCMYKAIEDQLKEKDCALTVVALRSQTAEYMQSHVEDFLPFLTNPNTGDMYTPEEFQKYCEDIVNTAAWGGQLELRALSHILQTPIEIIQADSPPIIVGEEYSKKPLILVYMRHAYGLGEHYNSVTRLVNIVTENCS
The method in brief: (§1)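 Triplicate samples of HEK293T lysate, 495 µg each, received fragment at 200 µM or vehicle for 3 h, followed by Biotin-Ahx-Ub-VS (0.5 µM final) for 1 h. After NeutrAvidin enrichment of labelled DUBs and LysC/trypsin digestion, peptides were run by diaPASEF LC-MS/MS. The values are average log2 fragment/vehicle ratios from global-median-normalised Spectronaut label-free quantities, tested by unpaired t-test on proteins having ≥2 unique peptides.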

The target of the next assay is T2, OTUD7B (UniProt Q6GQQ9).
T2 sequence (whole entry): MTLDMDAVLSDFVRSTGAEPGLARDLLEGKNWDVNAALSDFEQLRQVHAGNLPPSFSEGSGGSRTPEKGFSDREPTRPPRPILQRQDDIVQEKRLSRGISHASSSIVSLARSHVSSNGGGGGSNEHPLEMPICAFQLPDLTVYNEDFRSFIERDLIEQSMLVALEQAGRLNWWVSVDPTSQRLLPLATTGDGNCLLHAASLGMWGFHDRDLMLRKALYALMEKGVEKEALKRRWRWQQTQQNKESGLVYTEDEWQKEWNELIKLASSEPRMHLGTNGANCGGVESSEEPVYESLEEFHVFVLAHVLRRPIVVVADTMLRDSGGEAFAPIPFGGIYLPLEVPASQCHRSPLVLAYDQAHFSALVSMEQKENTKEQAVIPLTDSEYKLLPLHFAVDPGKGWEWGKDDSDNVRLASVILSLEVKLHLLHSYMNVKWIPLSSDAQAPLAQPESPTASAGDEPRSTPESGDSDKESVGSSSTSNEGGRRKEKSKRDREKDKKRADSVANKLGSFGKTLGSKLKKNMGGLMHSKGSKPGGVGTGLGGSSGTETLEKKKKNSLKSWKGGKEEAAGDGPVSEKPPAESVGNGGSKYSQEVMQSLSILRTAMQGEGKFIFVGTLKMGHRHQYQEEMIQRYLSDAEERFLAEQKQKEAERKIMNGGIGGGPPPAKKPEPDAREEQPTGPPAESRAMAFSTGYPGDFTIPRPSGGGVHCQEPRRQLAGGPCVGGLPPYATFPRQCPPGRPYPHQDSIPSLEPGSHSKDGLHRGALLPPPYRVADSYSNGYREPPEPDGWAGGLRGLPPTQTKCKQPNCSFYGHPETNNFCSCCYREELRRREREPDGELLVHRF
In a few lines:
as §1

Another assay addresses PRPF8 (UniProt Q6P2Q9). The method in brief: as §1
A further assay deals with T3, PSMD7 (UniProt P51665).
T3 sequence (whole entry): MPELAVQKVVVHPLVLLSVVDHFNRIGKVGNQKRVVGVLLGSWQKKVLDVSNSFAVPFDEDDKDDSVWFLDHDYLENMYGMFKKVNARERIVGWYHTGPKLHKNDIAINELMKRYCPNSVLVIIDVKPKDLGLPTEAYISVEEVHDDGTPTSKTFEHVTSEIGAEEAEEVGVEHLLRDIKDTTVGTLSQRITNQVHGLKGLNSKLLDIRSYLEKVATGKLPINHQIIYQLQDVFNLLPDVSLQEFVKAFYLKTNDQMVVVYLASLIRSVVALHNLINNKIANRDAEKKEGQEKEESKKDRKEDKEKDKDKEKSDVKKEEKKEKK
The method in brief:
as §1

A further assay deals with UCHL1 (UniProt P09936). The method in brief:
as §1

In another assay the target is T4, UCHL3 (UniProt P15374).
T4 sequence (whole entry): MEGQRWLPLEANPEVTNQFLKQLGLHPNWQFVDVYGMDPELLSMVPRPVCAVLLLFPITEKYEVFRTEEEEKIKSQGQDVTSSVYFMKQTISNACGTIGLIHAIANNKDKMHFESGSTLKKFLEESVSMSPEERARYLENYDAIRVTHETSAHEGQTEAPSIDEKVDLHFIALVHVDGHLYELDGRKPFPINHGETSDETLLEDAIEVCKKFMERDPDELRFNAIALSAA
In a few lines:
as §1

For a further assay, the target named is T5, UCHL5 (UniProt Q9Y5K5).
T5 sequence (whole entry): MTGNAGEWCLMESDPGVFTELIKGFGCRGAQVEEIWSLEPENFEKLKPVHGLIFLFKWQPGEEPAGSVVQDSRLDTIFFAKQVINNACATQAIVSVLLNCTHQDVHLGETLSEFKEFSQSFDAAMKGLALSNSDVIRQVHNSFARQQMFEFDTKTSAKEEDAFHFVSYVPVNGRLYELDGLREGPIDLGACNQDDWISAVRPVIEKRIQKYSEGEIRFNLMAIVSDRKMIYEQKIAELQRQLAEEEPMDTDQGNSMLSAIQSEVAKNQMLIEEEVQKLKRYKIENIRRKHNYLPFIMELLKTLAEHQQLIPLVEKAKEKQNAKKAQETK
The method in brief:
as §1

The next assay addresses USP10 (UniProt Q14694). In a few lines:
as §1

The next assay concerns the target T6, USP15 (UniProt Q9Y4E8).
T6 sequence (whole entry): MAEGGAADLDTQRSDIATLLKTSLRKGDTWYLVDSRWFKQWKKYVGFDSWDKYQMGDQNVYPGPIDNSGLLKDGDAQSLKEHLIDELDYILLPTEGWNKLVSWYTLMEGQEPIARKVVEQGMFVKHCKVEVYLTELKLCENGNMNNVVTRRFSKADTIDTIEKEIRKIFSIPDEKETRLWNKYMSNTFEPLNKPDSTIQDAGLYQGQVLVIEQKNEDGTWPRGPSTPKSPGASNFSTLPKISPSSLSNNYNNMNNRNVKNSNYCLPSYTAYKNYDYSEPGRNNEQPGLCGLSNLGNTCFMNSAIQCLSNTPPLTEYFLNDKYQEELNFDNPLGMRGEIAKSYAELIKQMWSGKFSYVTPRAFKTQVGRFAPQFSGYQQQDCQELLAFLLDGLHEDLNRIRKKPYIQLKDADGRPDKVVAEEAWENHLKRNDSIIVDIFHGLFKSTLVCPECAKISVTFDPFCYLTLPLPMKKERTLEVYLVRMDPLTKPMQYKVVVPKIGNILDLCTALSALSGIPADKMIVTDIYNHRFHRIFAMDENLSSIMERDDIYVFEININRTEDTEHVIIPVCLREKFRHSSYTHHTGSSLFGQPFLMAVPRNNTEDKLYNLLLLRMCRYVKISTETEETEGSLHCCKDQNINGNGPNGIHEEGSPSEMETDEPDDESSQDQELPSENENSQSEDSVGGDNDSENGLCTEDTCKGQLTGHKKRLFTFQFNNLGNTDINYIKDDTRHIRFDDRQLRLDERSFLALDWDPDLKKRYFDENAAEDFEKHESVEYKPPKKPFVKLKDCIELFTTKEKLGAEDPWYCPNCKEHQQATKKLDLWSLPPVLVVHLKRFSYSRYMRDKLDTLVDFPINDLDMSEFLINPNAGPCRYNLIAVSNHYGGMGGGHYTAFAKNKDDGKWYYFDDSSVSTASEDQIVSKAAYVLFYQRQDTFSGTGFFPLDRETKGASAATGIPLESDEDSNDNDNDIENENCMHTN
The method in brief: as §1

The next assay deals with USP16 (UniProt Q9Y5T5). The method in brief: as §1

A number with no mark means an inactive call.

USP10, sequence (Q14694 whole entry): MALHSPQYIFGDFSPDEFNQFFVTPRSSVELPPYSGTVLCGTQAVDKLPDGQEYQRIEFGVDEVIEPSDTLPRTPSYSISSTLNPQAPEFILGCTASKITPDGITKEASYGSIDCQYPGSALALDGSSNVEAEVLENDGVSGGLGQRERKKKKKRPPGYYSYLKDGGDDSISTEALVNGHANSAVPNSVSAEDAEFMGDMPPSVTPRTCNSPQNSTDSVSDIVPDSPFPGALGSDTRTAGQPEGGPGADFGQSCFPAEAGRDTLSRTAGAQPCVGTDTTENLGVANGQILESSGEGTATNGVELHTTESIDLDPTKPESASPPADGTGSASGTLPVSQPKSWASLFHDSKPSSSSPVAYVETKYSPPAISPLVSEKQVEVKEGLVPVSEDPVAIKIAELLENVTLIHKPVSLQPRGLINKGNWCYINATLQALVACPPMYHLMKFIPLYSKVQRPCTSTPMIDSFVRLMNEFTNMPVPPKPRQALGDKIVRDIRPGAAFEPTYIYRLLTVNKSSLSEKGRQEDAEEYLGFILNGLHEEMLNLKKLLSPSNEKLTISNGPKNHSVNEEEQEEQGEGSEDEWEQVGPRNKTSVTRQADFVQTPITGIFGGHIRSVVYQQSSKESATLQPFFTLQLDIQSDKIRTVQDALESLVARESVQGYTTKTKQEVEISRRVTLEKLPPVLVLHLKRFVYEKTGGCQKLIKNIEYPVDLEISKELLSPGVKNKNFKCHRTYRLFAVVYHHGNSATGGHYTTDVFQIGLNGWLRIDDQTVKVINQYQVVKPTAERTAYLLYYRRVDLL
USP16, sequence (Q9Y5T5 whole entry, looked up): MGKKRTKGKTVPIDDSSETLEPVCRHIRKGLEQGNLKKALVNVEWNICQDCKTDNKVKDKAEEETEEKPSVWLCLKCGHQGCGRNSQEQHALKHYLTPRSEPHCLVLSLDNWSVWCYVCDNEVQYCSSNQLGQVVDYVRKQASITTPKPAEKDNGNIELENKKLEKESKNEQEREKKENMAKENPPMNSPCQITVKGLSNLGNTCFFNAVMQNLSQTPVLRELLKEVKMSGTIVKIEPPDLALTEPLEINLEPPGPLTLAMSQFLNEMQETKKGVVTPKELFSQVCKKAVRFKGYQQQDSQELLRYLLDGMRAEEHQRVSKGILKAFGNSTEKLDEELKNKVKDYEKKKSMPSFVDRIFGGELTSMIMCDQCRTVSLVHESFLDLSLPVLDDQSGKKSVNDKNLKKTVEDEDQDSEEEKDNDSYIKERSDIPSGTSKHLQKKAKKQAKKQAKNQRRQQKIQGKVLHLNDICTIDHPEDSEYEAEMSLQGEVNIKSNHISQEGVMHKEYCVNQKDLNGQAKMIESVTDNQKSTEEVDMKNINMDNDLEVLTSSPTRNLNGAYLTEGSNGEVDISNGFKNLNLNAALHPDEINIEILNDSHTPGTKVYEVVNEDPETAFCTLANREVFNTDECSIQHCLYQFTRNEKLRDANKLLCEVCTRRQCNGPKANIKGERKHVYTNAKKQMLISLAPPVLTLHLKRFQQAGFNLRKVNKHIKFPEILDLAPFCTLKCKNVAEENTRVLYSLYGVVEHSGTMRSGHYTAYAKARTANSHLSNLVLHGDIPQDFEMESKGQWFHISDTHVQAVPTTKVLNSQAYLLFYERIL
UCHL1, sequence (P09936 whole entry, looked up): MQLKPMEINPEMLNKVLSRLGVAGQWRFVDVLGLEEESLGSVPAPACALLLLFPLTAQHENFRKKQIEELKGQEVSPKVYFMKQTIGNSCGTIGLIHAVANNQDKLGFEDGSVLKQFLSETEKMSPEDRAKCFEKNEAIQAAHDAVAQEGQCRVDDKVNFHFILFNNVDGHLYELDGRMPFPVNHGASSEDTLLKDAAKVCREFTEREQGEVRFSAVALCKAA

`Cc1noc(N2CCN(C(=O)CCl)CC2)n1.Cl`: the “log2 ratio of Biotin-Ahx-Ub-VS probe labelling” value (“log2 ratio” below) with OTUD6B was -0.229; in the assay with OTUD7B, -0.413; with PRPF8, -0.079; with PSMD7, 0.128; in the assay with UCHL1, -1.52 (active); with UCHL3, 0.0214. In addition, the “log2 ratio” value with UCHL5 was -0.188; in the assay with USP10 it was -0.076; with USP15 it was -0.285; with USP16 it was 0.132.
Regarding `O=C(CCl)NC1CCN(C(=O)C2CCCCC2)CC1`, the “log2 ratio” value with OTUD6B was 0.191; in the assay with OTUD7B it was -0.643; with PRPF8, 0.0534; in the assay with PSMD7, -0.106; in the assay with UCHL1, -0.513; with UCHL3, 0.338. Further, the “log2 ratio” value with UCHL5 is 0.125; with USP10 it was -0.0591; in the assay with USP15, -0.0587; with USP16, -0.0778.
Take `O=C(CCl)N1CCCN(C(=O)c2ccc(Cl)cc2)CC1`: the “log2 ratio” value with OTUD6B was -0.316; in the assay with OTUD7B, -0.767; in the assay with PRPF8, 0.0935; with PSMD7, -0.253; in the assay with UCHL1 it was -1.68 (active); in the assay with UCHL3, 0.267. Further, the “log2 ratio” value with UCHL5 is -0.389; with USP10, 0.0223; with USP15, -0.429; with USP16 it was -0.13.
As to `O=C(CCl)N1CCC(=C(F)CO)C1`, the “log2 ratio” value is 0.0579 with OTUD6B; 0.0673 in the assay with OTUD7B; 0.202 in the assay with PRPF8; 0.0975 in the assay with PSMD7; -1.56 (active) with UCHL1; -0.0974 with UCHL3. The “log2 ratio” value with UCHL5 is 0.0121; with USP10 it was -0.107; with USP15, -0.156; with USP16 it was -0.506.
As for `Cc1cccc(NC(=O)CCl)c1C`, the “log2 ratio” value was -0.273 with OTUD6B; -0.61 with OTUD7B; 0.0787 in the assay with PRPF8; -0.631 in the assay with PSMD7; -0.766 with UCHL1; -1.39 (active) with UCHL3. For the same compound, the “log2 ratio” value in the assay with UCHL5 was -0.0693; with USP10, -0.292; in the assay with USP15 it was -0.43; with USP16, -0.691.
With `O=C(CCl)N1CCC(C(=O)N2CCCC2)CC1`, the “log2 ratio” value with OTUD6B is -0.427; with OTUD7B, -0.121; with PRPF8, 0.0985; with PSMD7, 0.0529; in the assay with UCHL1 it was -1.3 (active); with UCHL3, 0.284. Also, the “log2 ratio” value in the assay with UCHL5 is 0.037; in the assay with USP10, -0.257; in the assay with USP15 it was -0.395; with USP16, -0.362.
As to `Cc1nc(CN2CCCN(C(=O)CCl)CC2)no1.Cl`, the “log2 ratio” value was 0.121 with OTUD6B; 0.0504 with OTUD7B; 0.0827 with PRPF8; 0.166 with PSMD7; -0.971 in the assay with UCHL1; 0.331 with UCHL3. Besides, the “log2 ratio” value is -0.00418 in the assay with UCHL5, 0.0299 with USP10, -0.0311 in the assay with USP15 and -0.188 with USP16.
`CS(=O)(=O)c1ccc(CNC(=O)CCl)cc1`: the “log2 ratio” value in the assay with OTUD6B was -0.168; with OTUD7B, -0.575; with PRPF8 it was -0.126; with PSMD7, -0.155; with UCHL1, -1.33 (active); with UCHL3 it was 0.301. Also, the “log2 ratio” value with UCHL5 is -0.165; with USP10, -0.141; with USP15 it was -0.268; in the assay with USP16, -0.251.
